# Active and inactive are the calls of the source. The calls were made as follows: active = hit-call score of the fitted dose curve at least 0.9, where 1 is the maximum; inactive = score below 0.9.
# Read-out: Thrombomodulin, THBD (gene 7056)
# Assay: BSK_3C_Thrombomodulin: BioMAP Diversity Plus: 3C Assay for Thrombomodulin Biomarker Activity (AID 2283029)
# Settings: primary human endothelial cells (HUVEC); actives raise or lower the signal
# In short: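 Thrombomodulin ELISA, human primary HUVEC, 24 h post-dose; data fitted in both directions relative to DMSO.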
Compound,outcome,AC50
O=C1O[C@H]([C@H](O)CO)C(O)=C1O,inactive,–
O=C(O)CC(O)(CC(=O)O)C(=O)O,inactive,–
CCCCCCCCCCCCCCOS(=O)(=O)O,–,33.8 µM (active)
CN(C)CCCN(C)CCCN(C)C,inactive,–
Cn1cnc2c1c(=O)[nH]c(=O)n2C,inactive,–
N[C@@H](Cc1c[nH]c2ccccc12)C(=O)O,inactive,–
CO[C@@H]1COCC[C@@H]1N[C@@H]1CC[C@@](C(=O)N2CCc3ncc(C(F)(F)F)cc3C2)(C(C)C)C1,inactive,–
CC(C)c1cccc(C(C)C)c1,inactive,–
CC(=O)O,inactive,–
NC(=Nc1ccccc1)Nc1ccccc1,inactive,–
CC(=O)S[C@H](C(=O)N[C@H]1Cc2ccccc2[C@H]2CCC[C@@H](C(=O)O)N2C1=O)C(C)C,inactive,–
OCC(CO)n1cnc(-c2ccc(F)cc2)c1-c1ccnc(Oc2ccccc2)n1,–,2.28 µM (active)
CCCCc1nc2cccnc2n1Cc1ccc(-c2ccccc2-c2nnn[nH]2)cc1,inactive,–
O=C1NC(=O)C(c2ccccc2)(c2ccccc2)N1,inactive,–
Nc1nc(=S)c2[nH]cnc2[nH]1,inactive,–
COC(=O)[C@H]1[C@H]2C[C@@H]3c4[nH]c5cc(OC)ccc5c4CCN3C[C@H]2C[C@@H](OC(=O)c2cc(OC)c(OC)c(OC)c2)[C@@H]1OC,inactive,–
CCCC[C@H]1CN(CC2CCOCC2)C(=O)OC12CCN(C1(C)CCN(C(=O)c3c(C)ncnc3C)CC1)CC2,inactive,–
O=C(O)c1cccnc1,inactive,–
O=C(Oc1ccccc1)c1cccc(C(=O)Oc2ccccc2)c1,inactive,–
O=C1c2c(O)cccc2Cc2cccc(O)c21,inactive,–
COc1ccc(C(=O)Nc2nc3ccccc3c(NCc3ccccc3)c2C#N)cc1,inactive,–
O=[Si]=O,inactive,–
COC(=O)CCC(=O)OC,inactive,–
O=Cc1ccccc1C=O,inactive,–
c1ccc2occc2c1,inactive,–
CC(C)NCC(O)c1ccc(O)c(O)c1 (stereo not given),inactive,–
C/C=C/C=C/C(=O)O,inactive,–
CC1=C(C)S(=O)(=O)CCS1(=O)=O,inactive,–
CCCCC(CC)COC(=O)CCCCCCCC(=O)OCC(CC)CCCC (stereo not given),inactive,–
O=C1OC(c2ccc(O)cc2)(c2ccc(O)cc2)c2ccccc21,inactive,–
